TEAD-YAP block: TEAD-YAP interaction inhibition. HEK-TIYL cells, TEAD-Gal4/YAP UAS-luciferase luminescence. inhibition, % at 9.12 µM. actives 1.4% (n = 640,000). AID 1259422; in the data active = inhibition above about 32%;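 also: 0% = median of test compound wells and 100% = reference inhibitor wells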
MITF inh: inhibitors of human MITF. O75030. AlphaScreen MITF homodimerization, bead proximity signal. inhibition, % at 2.6 µM. actives 0.91% (n = 650,000); in the data active = inhibition above about 50%;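 also: 0% = vehicle wells with protein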
FBW7 activator: activators of human E3 ligase FBW7. Q969H0. AlphaScreen FBW7–phospho-cyclin E peptide binding, activator screen. normalized activity (activation), % at 26.1 µM. actives 0.13% (n = 650,000); in the data active = normalized activity above about 1.9%;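 also: purified mutant Fbw7 with reduced substrate affinity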
Target sequence (Q969H0 whole entry, looked up): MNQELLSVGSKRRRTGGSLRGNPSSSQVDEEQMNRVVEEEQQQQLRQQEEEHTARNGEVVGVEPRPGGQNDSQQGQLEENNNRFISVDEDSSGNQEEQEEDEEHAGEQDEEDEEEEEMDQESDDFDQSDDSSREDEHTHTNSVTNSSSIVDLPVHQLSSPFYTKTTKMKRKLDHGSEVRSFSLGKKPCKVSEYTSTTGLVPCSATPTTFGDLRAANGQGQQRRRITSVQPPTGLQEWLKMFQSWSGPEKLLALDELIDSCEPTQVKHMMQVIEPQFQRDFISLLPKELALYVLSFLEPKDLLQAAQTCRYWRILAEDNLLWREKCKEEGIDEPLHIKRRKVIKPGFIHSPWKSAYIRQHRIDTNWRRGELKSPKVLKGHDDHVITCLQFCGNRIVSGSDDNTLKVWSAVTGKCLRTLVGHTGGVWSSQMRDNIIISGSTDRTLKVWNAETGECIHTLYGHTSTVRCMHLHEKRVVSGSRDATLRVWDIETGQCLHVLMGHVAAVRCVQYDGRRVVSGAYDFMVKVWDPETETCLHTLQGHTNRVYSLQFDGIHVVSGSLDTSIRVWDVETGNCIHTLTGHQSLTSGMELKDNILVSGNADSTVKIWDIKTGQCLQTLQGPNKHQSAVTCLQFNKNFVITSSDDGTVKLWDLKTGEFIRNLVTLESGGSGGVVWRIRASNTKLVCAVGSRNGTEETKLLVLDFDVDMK
GPR151 activ: activators of human GPR151 | Q8TDV0 | activation, % at 11.2 µM | actives 1% (n = 650,000) | PathHunter beta-arrestin GPR151 cells, luminescence; in the data active = activation above about 4.9%;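 also: 0% = median of compound wells and 100% = cells with positive control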
GPR151 confirm: human GPR151 activation, confirmation screen; AID 1508609; shares compounds with GPR151 activ; 6,700 tested, under 10 active; activation, % at 11.2 µM; GPR151 PathHunter beta-arrestin cells, luminescence, 90 min; % of EA-reagent control over plate median;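 active = mean percent activation across replicates above the confirmation screen cutoff of 4.91%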
GPR119 ag: GPR119 activation, counter-screen for GPR151 activators; shares compounds with GPR151 activ; GPR119 PathHunter beta-arrestin cells, luminescence, 90 min; 0 = compound-well median, 100 = enzyme-acceptor control; activation, % at 11.2 µM; AID 1508611; actives 0.3% (n = 6,700);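 active = mean percent activation in the counterscreen above 29.09%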;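 also: counterscreen on off-target GPR119 to flag nonselective hits from the GPR151 activator screen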
* = called active by the depositor; / = no result given; ! = not active in a repeat. A selection: hits, their analogues and other compounds. The true share with any hit is near 3.5%.

SMILES	TEAD-YAP block	MITF inh	FBW7 activator	GPR151 activ	GPR151 confirm	GPR119 ag
NC(=O)/C(=C/c1cccc([N+](=O)[O-])c1)NC(=O)c1ccco1	-1	-6	0	6.8*	1	-4
Cc1cc(N2CCN(C(=O)c3ccc(Br)cc3)CC2)c(F)cc1[N+](=O)[O-]	3	16	0	6.9*	0	-11
COc1ccc(CCNc2nc(-c3ccc(N4CCOCC4)nc3)nc3c2ncn3-c2ccsc2)cc1	-1	-1	0	1	/	/
Cc1ccc(C(=O)Nc2ccc(C(=O)N/N=C/c3cccc(C)n3)cc2)cc1	14	1	0	6.1*	0	-3
Brc1ccc(Nc2cccnc2)nc1	0	-2	0	11*	1	4
COc1ccc(CCNC(=O)/C=C\C(=O)O)cc1OC	-5	4	0	5.0*	2	1
NC(=O)c1ccc(-n2c(CCC(=O)O)ccc2-c2ccc(F)cc2)cc1	-5	10	0	9.7*	-1	-11
COCCNc1ccc(-c2ccc(OC)cc2)cn1	2	0	0	-1	/	/
NC(=O)c1cc2ccccc2cc1Nc1ccnc(Nc2ccc(N3CCOCC3)cc2)c1	83*	34	0	6.5*	0	0
Cc1cc(O)ccc1NC(=O)c1ccccc1	3	-8	0	-1	/	/
Cn1c2ccccc2c(=O)c2c(=O)n(CCc3ccccc3)c(-c3ccco3)nc21	-2	-12	0	9.4*	0	-5
C=CCN1C(=O)/C(=C\c2ccc(-c3ccc(C(=O)O)cc3)o2)C(=O)NC1=S	0	17	0	0	/	/
Cc1cc2c(cc1S(=O)(=O)N(C)c1ccc(Br)cc1)OCC(=O)N2	2	14	0	10*	1	4
O=C(CC1Sc2ccccc2NC1=O)NCc1ccc2c(c1)OCO2 (configuration not stated)	2	1	0	7.3*	-1	-11
N#C/C(=C\c1ccc(F)cc1)C(=O)N1CCOCC1	-34	-8	0	6.3*	1	6
COc1ccccc1CN1CCNC(=O)C1CC(=O)NCc1ccc(F)cc1 (configuration not stated)	17	12	0	0	/	/
NS(=O)(=O)c1ccc(CNC(=O)Nc2ccc(Br)cc2Cl)cc1	-9	12	0	8.7*	-1	-14
Cc1c(C(=O)O)[nH]c2c1C(=O)CC(c1ccccc1Cl)C2 (configuration not stated)	-2	-6	0	-2	/	/
COc1ccc2c(c1)OC[C@@H](Cc1ccc(OC)c(OC)c1)[C@@H]2O	-3	-13	0	5.0*!	0	-1
COC(=O)c1ccc(SCC(=O)NCc2ccccc2)c([N+](=O)[O-])c1	6	2	0	7.4*	0	-6
Cc1ccc(-c2nnc(Nc3ccc(C(N)=O)cc3)c3ccccc23)cc1S(=O)(=O)NCCO	-10	4	-1	0	/	/
CCOC(=O)C1CCCCN1Cc1cc(C)c(OC)cc1C (configuration not stated)	-2	36	0	4.9*	-1	-14
Cc1ccc2c(c1)CC(c1nc3ccc(-c4cn[nH]c4)cc3c(=O)[nH]1)CO2 (configuration not stated)	-10	47	0	-2	/	/
O=C(/C=C/c1ccccc1Cl)NCCSc1ccccn1	-26	2	0	-1	/	/
CCC(=O)N(CCCN(C)C)c1nc(-c2ccc(F)cc2)cs1	-21	-1	0	0	/	/
SMILES	TEAD-YAP block	MITF inh	FBW7 activator	GPR151 activ	GPR151 confirm	GPR119 ag
COC(=O)c1ccc(/C=N/Nc2ccccc2[N+](=O)[O-])cc1	-29	-2	0	4.9*	0	-7
CN1CCN(/N=C/C2=C(O)CC(C)(C)CC2=O)CC1	-1	23	1	8.4*	0	4
COCCN1C(=O)C(O)=C(C(=O)c2ccc(C)o2)C1c1ccc(C(C)(C)C)cc1 (configuration not stated)	7	-1	0	7.5*	0	-2
CC(C)NCCOCCOc1c(Cl)cccc1Cl	-18	35	0	0	/	/
Cc1cnc(-c2csc3ccccc23)nc1Nc1ccc(N2CCOCC2)cc1	-14	14	1	5.0*	-1	-9
COCCCNC(=O)C1CCN(S(=O)(=O)c2ccc(Br)cc2)CC1	10	2	0	-1	/	/
Cc1nc(SCC(=O)O)cc(-c2ccccc2)n1	-5	-14	0	5.0*	-1	-2
O=C(CCc1nnc(-c2ccsc2)o1)N1CCc2sccc2C1	-10	13	0	5.4*	0	-5
COc1ccc(-c2cc(O)c3c(C)oc(C)c3c(=O)c2)cc1	4	1	0	0	/	/
O=C(COc1ccccc1)Nc1ccc(N2CCC(NCCN3CCNC3=O)CC2)cc1	9	1	0	0	/	/
COc1ccc(-c2csc(NC(=O)c3ccc(S(=O)(=O)N4CCCC4)cc3)n2)c(OC)c1	6	6	0	5.5*	1	20
Cc1cc(Nc2ccc(Oc3ccccc3)cc2)nc(Nc2ccccn2)n1	-15	-12	0	5.9*	0	-2
Cc1c2cnn(CC(=O)NCC(C)c3ccccc3)c(=O)c2c(C)n1Cc1ccc(F)cc1 (configuration not stated)	-1	8	0	0	/	/
CCN1CCN(Cc2nc(N)nc(Nc3ccccc3)n2)CC1	8	5	0	6.1*	0	13
CCOC(=O)C1CN(S(=O)(=O)c2ccc(OC)cc2)c2ccccc2O1 (configuration not stated)	2	-9	0	6.5*	-1	-10
CC(=O)N(C)c1nnc(-c2ccccn2)s1	3	8	0	7.8*	-1	7
COc1cccc(NC(=O)C(=O)NCc2cccnc2)c1	-49	3	0	0	/	/
Cc1ccc(N2C(=O)SC(Nc3ccccc3)C2=O)cc1 (configuration not stated)	-43	13	0	1	/	/
CC(=O)N1c2ccc(S(=O)(=O)N3CCCC3C(=O)Nc3cccc(C)n3)cc2CC1C (configuration not stated)	7	6	0	1	/	/
CCOC(=O)C1=CN(Cc2ccc(Cl)cc2)C=C(C(=O)OCC)C1c1ccccc1OC(C)C	-2	8	0	-1	/	/
